Assay results from PubChem BioAssay (NCATS).
Results filed as inconclusive are left out. Calls of active or inactive are those of the source. The call rests on the fitted dose curve; in most records, active means well fitted curve in the direction sought with a large enough effect; inconclusive means small, poorly fitted or top-dose-only effect, or another doubt; inactive means no such curve, though single readings can be large; an effect the other way counts as inactive or inconclusive.

Tests used:
[1] = molecular target: Rap guanine nucleotide exchange factor 3 (Homo sapiens) (UniProt O95398); assay: Confirmatory qHTS for antagonist of cAMP-regulated guanine nucleotide exchange factor 3 (EPAC1) (AID 1645880); further: nearly all actives have a fitted effect of over 55% in size; further: potency means the concentration at half of the fitted maximal effect
In short: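 Released BODIPY-GDP fluoresces less than Rap1-bound BODIPY-GDP; the signal is followed at 480/540 nm at 5-min intervals over 30 min, after 5 min at room temperature. Reactions contain 100 nM EPAC1, 250 nM RAP1B-BODIPY-GDP and 50 uM GDP; results are normalized to ATA and DMSO.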

[2] = molecular target: Rap guanine nucleotide exchange factor 3 (Homo sapiens) (UniProt O95398); assay: Confirmatory qHTS for agonist of cAMP-regulated guanine nucleotide exchange factor 3 (EPAC1) (AID 1645881);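 further: EPAC1 catalysed release of BODIPY-GDP from Rap1B seen as fluorescence loss; 100% = effect of cAMP agonist control; nearly all actives have a fitted effect of over 75% in size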
[3] = molecular target: Rap guanine nucleotide exchange factor 4 (Homo sapiens) (UniProt Q8WZA2); assay: Confirmatory qHTS for agonist of cAMP-regulated guanine nucleotide exchange factor 4 (EPAC2) (AID 1645884);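 further: nucleotide exchange releases bodipy-GDP from Rap1 and this lowers its fluorescence; on the % scale 0 is the no-effect control and ±100 the full control effect; nearly all actives have a fitted effect of over 65% in size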
[4] = molecular target: Rap guanine nucleotide exchange factor 4 (Homo sapiens) (UniProt Q8WZA2); assay: Confirmatory qHTS for antagonist of cAMP-regulated guanine nucleotide exchange factor 4 (EPAC2) (AID 1645885); further: nearly all actives have a fitted effect of over 25% in size; further: potency means the concentration at half of the fitted maximal effect; on activity change, negative = inhibition: on the % scale 0 is the no-effect control and ±100 the full control effect
[5] = molecular target: Rap guanine nucleotide exchange factor 3 (Homo sapiens) (UniProt O95398); assay: Counterscreen qHTS for antagonist of cAMP-regulated guanine nucleotide exchange factor 3 (EPAC1) (AID 1645888); further: % of control where 0% means no effect
In short: (§1)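 Measured: fluorescence of BODIPY-GDP bound to Rap1B, which falls as exchange proceeds. Conditions include 50 uM competing GDP, 5 and 30 min reads, and a later cAMP challenge for antagonist detection.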

[6] = molecular target: Rap guanine nucleotide exchange factor 3 (Homo sapiens) (UniProt O95398); assay: Counterscreen qHTS for agonist of cAMP-regulated guanine nucleotide exchange factor 3 (EPAC1) (AID 1645889); further: nearly all actives have a fitted effect of over 40% in size; further: potency means the concentration at half of the fitted maximal effect; on activation: % of control where 0% means no effect
In short: as §1

Rap guanine nucleotide exchange factor 3 (Homo sapiens), sequence (O95398 whole entry, looked up): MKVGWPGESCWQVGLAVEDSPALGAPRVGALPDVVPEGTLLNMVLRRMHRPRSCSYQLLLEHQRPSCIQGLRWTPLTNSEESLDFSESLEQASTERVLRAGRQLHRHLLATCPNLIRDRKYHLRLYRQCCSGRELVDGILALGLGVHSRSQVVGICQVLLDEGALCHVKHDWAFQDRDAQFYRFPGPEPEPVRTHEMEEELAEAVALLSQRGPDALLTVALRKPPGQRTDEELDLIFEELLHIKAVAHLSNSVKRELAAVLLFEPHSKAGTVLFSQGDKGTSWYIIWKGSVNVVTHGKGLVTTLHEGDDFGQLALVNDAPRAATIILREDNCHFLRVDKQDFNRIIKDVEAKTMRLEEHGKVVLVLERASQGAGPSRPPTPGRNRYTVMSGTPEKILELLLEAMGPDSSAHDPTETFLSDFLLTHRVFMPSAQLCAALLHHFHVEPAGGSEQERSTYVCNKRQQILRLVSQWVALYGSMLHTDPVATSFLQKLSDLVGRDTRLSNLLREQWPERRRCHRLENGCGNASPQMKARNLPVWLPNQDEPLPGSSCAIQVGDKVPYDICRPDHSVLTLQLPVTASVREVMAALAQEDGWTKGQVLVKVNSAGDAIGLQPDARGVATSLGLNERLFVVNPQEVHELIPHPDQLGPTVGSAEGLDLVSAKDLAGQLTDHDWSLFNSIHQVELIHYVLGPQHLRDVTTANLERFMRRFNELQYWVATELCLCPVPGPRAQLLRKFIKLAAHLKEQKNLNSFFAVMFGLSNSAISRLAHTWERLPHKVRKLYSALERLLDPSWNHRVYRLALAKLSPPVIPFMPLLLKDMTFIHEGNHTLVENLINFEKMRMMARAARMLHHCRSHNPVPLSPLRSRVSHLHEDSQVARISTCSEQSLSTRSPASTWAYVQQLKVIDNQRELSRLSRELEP
Rap guanine nucleotide exchange factor 4 (Homo sapiens), sequence (Q8WZA2 whole entry, looked up): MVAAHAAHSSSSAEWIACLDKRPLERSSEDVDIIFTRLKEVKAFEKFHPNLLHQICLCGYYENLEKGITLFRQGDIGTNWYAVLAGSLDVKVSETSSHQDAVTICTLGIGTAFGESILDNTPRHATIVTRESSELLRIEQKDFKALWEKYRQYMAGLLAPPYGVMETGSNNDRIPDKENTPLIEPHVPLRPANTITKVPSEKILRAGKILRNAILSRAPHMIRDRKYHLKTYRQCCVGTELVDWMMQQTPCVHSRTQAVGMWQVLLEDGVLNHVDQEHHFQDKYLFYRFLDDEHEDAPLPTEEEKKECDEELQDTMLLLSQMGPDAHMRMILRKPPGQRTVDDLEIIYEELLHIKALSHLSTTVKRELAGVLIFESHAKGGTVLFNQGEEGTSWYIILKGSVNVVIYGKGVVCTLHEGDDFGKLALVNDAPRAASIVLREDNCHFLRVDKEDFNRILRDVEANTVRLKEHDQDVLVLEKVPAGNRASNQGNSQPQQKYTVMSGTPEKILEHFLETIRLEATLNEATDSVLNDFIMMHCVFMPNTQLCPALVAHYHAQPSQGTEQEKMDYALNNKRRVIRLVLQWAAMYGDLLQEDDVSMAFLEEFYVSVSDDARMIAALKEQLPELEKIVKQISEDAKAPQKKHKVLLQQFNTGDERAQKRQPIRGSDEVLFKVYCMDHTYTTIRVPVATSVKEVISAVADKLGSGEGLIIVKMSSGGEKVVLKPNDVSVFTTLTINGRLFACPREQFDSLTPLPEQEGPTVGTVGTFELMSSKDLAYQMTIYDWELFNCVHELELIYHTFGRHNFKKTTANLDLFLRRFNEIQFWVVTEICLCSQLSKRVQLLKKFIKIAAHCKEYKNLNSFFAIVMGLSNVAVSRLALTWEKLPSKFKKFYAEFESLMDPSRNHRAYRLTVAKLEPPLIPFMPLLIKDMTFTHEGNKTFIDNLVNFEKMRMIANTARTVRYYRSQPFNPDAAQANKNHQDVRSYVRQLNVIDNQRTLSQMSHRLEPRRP

C#Cc1ccc([C@@H]2C=C(C(=O)NCc3nc4ccccc4[nH]3)O[C@H](OCC)[C@H]2CCCO)cc1
inactive: Potency [1] | Potency [2] | activation [3] 7.11% [at 17.1 µM, percent relative to cAMP agonist control] | Potency [4] | activity change, negative = inhibition [5] -6.31% [at 30.8 µM] | activation [6] 30.9% [at 30.8 µM]

CCOC(=O)c1ccc(NC(=O)CSc2nc(=O)n3cccc(C)c3n2)cc1
inactive: Potency [1] | Potency [2] | Potency [3] | Potency [4] | Potency [5] | Potency [6]

Brc1ccc(-c2csc(-c3c[nH]c4ccccc34)n2)cc1
inactive: Potency [1] | Potency [2] | activation [3] 6.69% [at 17.1 µM, percent relative to cAMP agonist control] | Potency [4] | activity change, negative = inhibition [5] 3.69% [at 30.8 µM] | activation [6] 15.5% [at 30.8 µM]

Cn1c(=O)c2nc3ccc(NC(=O)C(F)(F)F)cc3nc2n(C)c1=O
active: Potency [1] 84.9 µM
inactive: Potency [2] | Potency [3] | Potency [4] | Potency [5] | Potency [6]

C[C@@H](NC(=O)C1(c2ccccc2)CCN(C(=O)OC(C)(C)C)CC1)C(=O)N[C@@H](C(=O)O)c1ccccc1
inactive: Potency [2] | Potency [3] | Potency [5] | Potency [6]
active: Potency [1] 42.6 µM | Potency [4] 42.6 µM

CCN(CC(=O)Nc1ccccc1C(F)(F)F)C(=O)CCOc1ccccc1C
inactive: Potency [1] | Potency [2] | activation [3] -3.64% [at 17.1 µM, percent relative to cAMP agonist control] | Potency [4] | activity change, negative = inhibition [5] -14% [at 30.8 µM] | activation [6] 1.11% [at 30.8 µM]

Cc1ccc(Cl)cc1NC(=O)c1ccccc1OCC(=O)Nc1ccc(Cl)cc1
inactive: Potency [1] | Potency [2] | activation [3] 0.829% [at 17.1 µM, percent relative to cAMP agonist control] | Potency [4] | activity change, negative = inhibition [5] -9.99% [at 30.8 µM] | activation [6] 12.9% [at 30.8 µM]

COC(=O)C1=C(C)N(Cc2ccco2)C(=O)/C1=C\c1ccc(N(C)C)cc1
inactive: Potency [1] | Potency [2] | Potency [3] | Potency [4] | Potency [5] | Potency [6]

CN(C(=O)COC(=O)/C=C/c1ccc2c(c1)OCO2)c1c(N)n(Cc2ccccc2)c(=O)[nH]c1=O
inactive: Potency [1] | Potency [2] | Potency [3] | Potency [4] | Potency [5] | Potency [6]

COc1cc(CCc2ccccc2)c(C(=O)O)c(O)c1CC=C(C)C
inactive: Potency [2] | Potency [3] | Potency [4] | Potency [5] | Potency [6]
active: Potency [1] 42.6 µM

C=CCc1c(C)c(C#N)c2nc3ccccc3n2c1N1CCCCC1
inactive: Potency [1] | Potency [2] | Potency [3] | Potency [4] | Potency [5] | Potency [6]

COC(=O)c1sccc1NS(=O)(=O)c1ccccc1[N+](=O)[O-]
inactive: Potency [1] | Potency [2] | activation [3] -1.71% [at 17.1 µM, percent relative to cAMP agonist control] | Potency [4] | activity change, negative = inhibition [5] -0.412% [at 30.8 µM] | activation [6] 33.8% [at 30.8 µM]

CCCNC(=O)C1CCN(S(=O)(=O)c2ccc3[nH]c(=O)ccc3c2)CC1
inactive: Potency [1] | Potency [2] | Potency [3] | Potency [4] | Potency [5] | Potency [6]

O=C(N/N=C/c1cc(Br)c(O)c(Br)c1)c1cc2c(ccc3ccccc32)o1
active: Potency [1] 39.8 µM
inactive: Potency [2] | activation [3] -5.24% [at 17.1 µM, percent relative to cAMP agonist control] | Potency [4] | activity change, negative = inhibition [5] -6.71% [at 30.8 µM] | activation [6] 1.28% [at 30.8 µM]

COCCn1c(SCC(=O)c2ccccc2)nc2cc(C(=O)NC3CCCC3)ccc2c1=O
inactive: Potency [1] | Potency [2] | Potency [3] | Potency [4] | Potency [5] | Potency [6]

CC1(C(=O)NS(=O)(=O)c2ccc3ccccc3c2)CCN1C(=O)C1(c2ccc(Cl)cc2)CCC1 (stereo not given)
inactive: Potency [2] | Potency [3] | Potency [4] | Potency [5] | Potency [6]
active: Potency [1] 37.9 µM

Cc1cccc(CN2[C@@H](CC(C)C)COCCS2(=O)=O)c1
inactive: Potency [1] | Potency [2] | Potency [3] | Potency [4] | Potency [5] | Potency [6]

Cc1ccc(N(Cc2cccs2)C(=O)c2ccccc2[N+](=O)[O-])cc1
inactive: Potency [1] | Potency [2] | Potency [3] | Potency [4] | Potency [5] | Potency [6]

CCc1ccccc1N(CC(=O)NCCc1ccccc1)C(=O)CCC(=O)Nc1ccccn1
inactive: Potency [1] | Potency [2] | Potency [3] | Potency [4] | Potency [5] | Potency [6]

CCN(CC)c1nc(C)nc2c1sc(=S)n2C
inactive: Potency [1] | Potency [2] | Potency [3] | Potency [4] | Potency [5] | Potency [6]

CCC(C(=O)OC)n1c(-c2ccccc2)nc2ccccc2c1=O (stereo not given)
inactive: Potency [1] | Potency [2] | Potency [3] | Potency [5] | Potency [6]
active: Potency [4] 19 µM

CC1(C(=O)NS(=O)(=O)c2ccc(Cl)s2)CCN1C(=O)C1(c2ccc(Cl)cc2)CCC1 (stereo not given)
inactive: Potency [2] | Potency [3] | Potency [5] | Potency [6]
active: Potency [1] 9.53 µM | Potency [4] 8.49 µM

CC(C)Cc1csc(NC(=O)c2ccc(F)cc2)c1C(=O)O
inactive: Potency [1] | Potency [2] | Potency [3] | Potency [4] | Potency [5] | Potency [6]

CCc1nc(C)cn1S(=O)(=O)c1cc(C)c(OC)cc1C
inactive: Potency [1] | Potency [2] | Potency [3] | Potency [4] | Potency [5] | Potency [6]

COc1cc(/C=C(\C#N)C(=O)NC(C)C)cc(Cl)c1O
inactive: Potency [1] | Potency [2] | Potency [3] | Potency [4] | Potency [5] | Potency [6]

O=C1Nc2c(Cl)cc(Cl)cc2C1=O
inactive: Potency [1] | Potency [2] | Potency [3] | Potency [4] | Potency [5]
active: Potency [6] 31.6 µM

CCCc1[nH]nc2c1C(c1cccnc1)C(C#N)=C(N)O2 (stereo not given)
inactive: Potency [1] | Potency [2] | activation [3] 5.78% [at 17.1 µM, percent relative to cAMP agonist control] | Potency [4] | activity change, negative = inhibition [5] -9.67% [at 30.8 µM] | activation [6] -0.109% [at 30.8 µM]

Cc1nc(=O)c(-c2ccccc2)c(C)n1CCCCCC(=O)O
inactive: Potency [1] | Potency [2] | activation [3] 0.623% [at 17.1 µM, percent relative to cAMP agonist control] | Potency [4] | activity change, negative = inhibition [5] -38.6% [at 30.8 µM] | activation [6] 4.21% [at 30.8 µM]

O=C(CCC1CCCC1)Nc1ccc([N+](=O)[O-])cn1
inactive: Potency [1] | Potency [2] | Potency [3] | Potency [4] | Potency [5] | Potency [6]

O=C(O)COc1ccc(NC(=O)C(c2ccccc2)c2ccccc2)cc1
inactive: Potency [1] | Potency [2] | Potency [3] | Potency [5] | Potency [6]
active: Potency [4] 33.8 µM

O=C1NC(=Nc2ccccc2Cl)S/C1=C\c1cccc([N+](=O)[O-])c1O
inactive: Potency [2] | Potency [3] | Potency [4] | Potency [5] | Potency [6]
active: Potency [1] 21.3 µM

Cc1ccc(S(=O)(=O)NCCC(=O)N2CC(C)OC(C)C2)cc1 (stereo not given)
inactive: Potency [1] | Potency [2] | Potency [3] | Potency [4] | Potency [5] | Potency [6]

CNC(=O)NC(=O)C(NC1CCCc2ccccc21)c1ccccc1 (stereo not given)
inactive: Potency [1] | Potency [2] | Potency [3] | Potency [5] | Potency [6]
active: Potency [4] 47.8 µM

CC(C)OC(=O)NC(c1ccccc1)C(Cl)(Cl)Cl (stereo not given)
inactive: Potency [1] | Potency [2] | activation [3] 4.21% [at 17.1 µM, percent relative to cAMP agonist control] | Potency [4] | activity change, negative = inhibition [5] -2.25% [at 30.8 µM] | activation [6] 7.19% [at 30.8 µM]

Cc1cc(S(=O)(=O)Nc2ccccc2C)ccc1F
inactive: Potency [1] | Potency [2] | Potency [3] | Potency [5] | Potency [6]
active: Potency [4] 13.5 µM

Cc1nc2c(C(=O)NCCC(C)C)c[nH]n2c(=O)c1Cl
active: Potency [4] 84.9 µM
inactive: Potency [1] | Potency [2] | Potency [3] | Potency [5] | Potency [6]

N#Cc1c(-c2ccccc2)nc(SCC(=O)Nc2ccc(OC(F)(F)Cl)cc2)[nH]c1=O
active: Potency [1] 67.5 µM | Potency [4] 12 µM
inactive: Potency [2] | Potency [3] | Potency [5] | Potency [6]

Cc1ccc(S(=O)(=O)/N=C2\C=C(Nc3cccc(C(=O)O)c3)C(=O)c3ccccc32)c(C)c1
inactive: Potency [2] | Potency [3] | Potency [4] | Potency [5] | Potency [6]
active: Potency [1] 26.9 µM

COc1cc(/C=C2\SC(=O)N(CC(=O)Nc3cccc(C)c3)C2=O)cc([N+](=O)[O-])c1O
inactive: Potency [2] | Potency [3] | Potency [5] | Potency [6]
active: Potency [1] 19 µM | Potency [4] 47.8 µM

O=C(NCCOc1ccccc1-c1ccccc1)c1ccco1
inactive: Potency [1] | Potency [2] | activation [3] 6.96% [at 17.1 µM, percent relative to cAMP agonist control] | Potency [4] | activity change, negative = inhibition [5] -5.39% [at 30.8 µM] | activation [6] 12.2% [at 30.8 µM]

CC(C)(C)c1cc(-c2csc(Nc3ccccc3)[n+]2Cc2ccc(C(=O)O)cc2)cc(C(C)(C)C)c1O
active: Potency [1] 67.5 µM | Potency [4] 84.9 µM
inactive: Potency [2] | Potency [3] | Potency [5] | Potency [6]

O=C1CC(c2ccccc2C(F)(F)F)c2c(c3ccccc3[nH]c2=O)O1 (stereo not given)
inactive: Potency [1] | Potency [2] | Potency [3] | Potency [4] | Potency [5] | Potency [6]

COc1ccc(C2=CC(=O)C[C@H](COCc3ccccc3)N(C(=O)OC(C)(C)C)O2)cc1
inactive: Potency [1] | Potency [2] | Potency [3] | Potency [4] | Potency [5] | Potency [6]

CC(C)Sc1nc2sccc2c(=O)n1-c1ccccc1
inactive: Potency [1] | Potency [2] | Potency [3] | Potency [5] | Potency [6]
active: Potency [4] 42.6 µM

Cc1[nH]c2ccccc2c1C(C[N+](=O)[O-])c1cccs1 (stereo not given)
inactive: Potency [1] | Potency [2] | activation [3] 5.2% [at 17.1 µM, percent relative to cAMP agonist control] | Potency [4] | activity change, negative = inhibition [5] -10.6% [at 30.8 µM] | activation [6] 46.2% [at 30.8 µM]
